According to PubChem BioAssay AID1159580 (chemical genetic matrix, 2015):
Out of some 5,500 compounds screened, about 2,000 (36%) were called active. Inconclusive results (about 18%) are left out. Rule as the data show it: active = normalized growth mostly below about 0.91 (no sharp cut-off); inconclusive = no clear call, values can overlap the other calls; inactive = mostly above about 0.92. This is one part of the list.

Assay: chemical genetic growth profiling, strain panel (AID 1159580);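 also: tested at 20 µM; growth read once vehicle control cultures reached saturation at 30 °C; 1 = growth at the plate median or of vehicle wells; lower values mean less growth of the strain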
Conditions: growth OD

Measured: normalized growth

CC1(C)C(C=C(Cl)Cl)C1C(=O)OC(C#N)c1cccc(Oc2ccccc2)c1 (stereo unspecified)
inactive: S. cerevisiae deletion strains, locus YAL013W, strain DEP1, stronger effect = lower value 0.996 | S. cerevisiae deletion strains, locus YBR021W, strain FUR4, stronger effect = lower value 0.962 | S. cerevisiae deletion strains, locus YBR229C, strain ROT2, stronger effect = lower value 0.986 | S. cerevisiae deletion strains, locus YCL029C, strain bik1, stronger effect = lower value 1.01 | S. cerevisiae deletion strains, locus YDL035C, strain GPR1, stronger effect = lower value 0.998 | S. cerevisiae deletion strains, locus YDL074C, strain BRE1, stronger effect = lower value 1.01 | S. cerevisiae deletion strains, locus YDL101C, strain DUN1, stronger effect = lower value 0.993 | S. cerevisiae deletion strains, locus YDL134C, strain PPH21, stronger effect = lower value 0.995 | S. cerevisiae deletion strains, locus YDL185W, strain tfp1, stronger effect = lower value 0.996 | S. cerevisiae deletion strains, locus YDL192W, strain arf1, stronger effect = lower value 1 | S. cerevisiae deletion strains, locus YDR101C, strain arx1, stronger effect = lower value 0.996 | S. cerevisiae deletion strains, locus YDR150W, strain NUM1, stronger effect = lower value 1 | S. cerevisiae deletion strains, locus YDR162C, strain NBP2, stronger effect = lower value 1.02 | S. cerevisiae deletion strains, locus YDR318W, strain mcm21, stronger effect = lower value 0.983 | S. cerevisiae deletion strains, locus YDR388W, stronger effect = lower value 1 | S. cerevisiae deletion strains, locus YDR502C, strain sam2, stronger effect = lower value 0.998 | S. cerevisiae deletion strains, locus YEL061C, strain CIN8, stronger effect = lower value 0.999 | S. cerevisiae deletion strains, locus YER110C, stronger effect = lower value 0.99 | S. cerevisiae deletion strains, locus YER155C, strain BEM2, stronger effect = lower value 0.999 | S. cerevisiae deletion strains, locus YER167W, strain BCK2, stronger effect = lower value 0.987 | S. cerevisiae deletion strains, locus YGL078C, strain dbp3, stronger effect = lower value 1 | S. cerevisiae deletion strains, locus YGL086W, strain mad1, stronger effect = lower value 0.954 | S. cerevisiae deletion strains, locus YGL248W, strain PDE1, stronger effect = lower value 0.983 | S. cerevisiae deletion strains, locus YGR078C, strain PAC10, stronger effect = lower value 1.01 | S. cerevisiae deletion strains, locus YGR135W, strain pre9, stronger effect = lower value 0.992 | S. cerevisiae deletion strains, locus YGR229C, strain SMI1, stronger effect = lower value 1 | S. cerevisiae deletion strains, locus YGR252W, strain gcn5, stronger effect = lower value 0.95 | S. cerevisiae deletion strains, locus YHR030C, strain SLT2, stronger effect = lower value 0.99 | S. cerevisiae deletion strains, locus YHR079C, strain IRE1 (second series), stronger effect = lower value 1 | S. cerevisiae deletion strains, locus YHR094C, strain hxt1, stronger effect = lower value 0.998 | S. cerevisiae deletion strains, locus YHR129C, strain ARP1, stronger effect = lower value 0.997 | S. cerevisiae deletion strains, locus YHR200W, strain rpn10, stronger effect = lower value 0.992 | S. cerevisiae deletion strains, locus YIL066C, strain RNR3, stronger effect = lower value 0.98 | S. cerevisiae deletion strains, locus YIL073C, strain SPO22, stronger effect = lower value 0.99 | S. cerevisiae deletion strains, locus YIL125W, strain kgd1, stronger effect = lower value 1.01 | S. cerevisiae deletion strains, locus YIR030C, strain dcg1, stronger effect = lower value 0.998 | S. cerevisiae deletion strains, locus YJL095W, strain BCK1, stronger effect = lower value 1.01 | S. cerevisiae deletion strains, locus YJL134W, strain LCB3, stronger effect = lower value 0.984 | S. cerevisiae deletion strains, locus YJL168C, strain set2, stronger effect = lower value 1 | S. cerevisiae deletion strains, locus YJL187C, strain SWE1 (second series), stronger effect = lower value 1 | S. cerevisiae deletion strains, locus YJR043C, strain POL32, stronger effect = lower value 0.987 | S. cerevisiae deletion strains, locus YJR075W, strain HOC1, stronger effect = lower value 0.998 | S. cerevisiae deletion strains, locus YKL009W, strain mrt4, stronger effect = lower value 0.96 | S. cerevisiae deletion strains, locus YKL068W, stronger effect = lower value 1 | S. cerevisiae deletion strains, locus YKL085W, strain MDH1 (second series), stronger effect = lower value 0.992 | S. cerevisiae deletion strains, locus YKL085W, strain MDH1, stronger effect = lower value 0.992 | S. cerevisiae deletion strains, locus YKL190W, strain CNB1, stronger effect = lower value 1 | S. cerevisiae deletion strains, locus YKR001C, strain vps1, stronger effect = lower value 0.976 | S. cerevisiae deletion strains, locus YLR039C, strain RIC1, stronger effect = lower value 0.969 | S. cerevisiae deletion strains, locus YLR058C, strain SHM2, stronger effect = lower value 0.993 | S. cerevisiae deletion strains, locus YLR102C, strain apc9, stronger effect = lower value 1 | S. cerevisiae deletion strains, locus YLR262C, strain YPT6, stronger effect = lower value 0.99 | S. cerevisiae deletion strains, locus YLR268W, strain sec22, stronger effect = lower value 1 | S. cerevisiae deletion strains, locus YLR330W, strain CHS5, stronger effect = lower value 0.995 | S. cerevisiae deletion strains, locus YLR342W, strain FKS1 (second series), stronger effect = lower value 0.951 | S. cerevisiae deletion strains, locus YLR371W, strain rom2, stronger effect = lower value 1 | S. cerevisiae deletion strains, locus YLR418C, strain cdc73, stronger effect = lower value 1.05 | S. cerevisiae deletion strains, locus YML016C, strain PPZ1, stronger effect = lower value 0.994 | S. cerevisiae deletion strains, locus YML032C, strain rad52, stronger effect = lower value 0.98 | S. cerevisiae deletion strains, locus YML124C, strain tub3, stronger effect = lower value 0.998 | S. cerevisiae deletion strains, locus YMR078C, strain ctf18, stronger effect = lower value 0.98 | S. cerevisiae deletion strains, locus YMR223W, strain ubp8, stronger effect = lower value 0.974 | S. cerevisiae deletion strains, locus YMR263W, strain SAP30, stronger effect = lower value 1.01 | S. cerevisiae deletion strains, locus YMR307W, strain GAS1, stronger effect = lower value 0.94 | S. cerevisiae deletion strains, locus YNL067W, strain RPL9B, stronger effect = lower value 1.01 | S. cerevisiae deletion strains, locus YNL128W, strain TEP1, stronger effect = lower value 1 | S. cerevisiae deletion strains, locus YNL153C, strain GIM3, stronger effect = lower value 1.01 | S. cerevisiae deletion strains, locus YNL233W, strain BNI4, stronger effect = lower value 1.01 | S. cerevisiae deletion strains, locus YNL250W, strain rad50, stronger effect = lower value 0.993 | S. cerevisiae deletion strains, locus YNL271C, strain bni1, stronger effect = lower value 0.998 | S. cerevisiae deletion strains, locus YNL298W, strain CLA4, stronger effect = lower value 0.964 | S. cerevisiae deletion strains, locus YNL307C, strain MCK1, stronger effect = lower value 0.991 | S. cerevisiae deletion strains, locus YNL322C, strain KRE1, stronger effect = lower value 0.994 | S. cerevisiae deletion strains, locus YNR052C, strain pop2, stronger effect = lower value 0.979 | S. cerevisiae deletion strains, locus YOL006C, strain TOP1, stronger effect = lower value 1.03 | S. cerevisiae deletion strains, locus YOL012C, strain htz1 1.96 | S. cerevisiae deletion strains, locus YOL147C, strain pex11, stronger effect = lower value 1.01 | S. cerevisiae deletion strains, locus YOR061W, strain CKA2, stronger effect = lower value 0.997 | S. cerevisiae deletion strains, locus YOR069W, strain VPS5, stronger effect = lower value 0.995 | S. cerevisiae deletion strains, locus YOR136W, strain idh2, stronger effect = lower value 1 | S. cerevisiae deletion strains, locus YOR144C, strain elg1, stronger effect = lower value 0.997 | S. cerevisiae deletion strains, locus YOR184W, strain ser1, stronger effect = lower value 0.983 | S. cerevisiae deletion strains, locus YOR316C, strain cot1, stronger effect = lower value 0.996 | S. cerevisiae deletion strains, locus YPL055C, strain LGE1, stronger effect = lower value 1.03 | S. cerevisiae deletion strains, locus YPL241C, strain CIN2, stronger effect = lower value 1 | S. cerevisiae deletion strains, locus YPR119W, strain clb2, stronger effect = lower value 1.01 | S. cerevisiae deletion strains, locus YPR141C, strain kar3, stronger effect = lower value 0.992 | S. cerevisiae deletion strains, locus YPR163C, strain tif3, stronger effect = lower value 1.01 | S. cerevisiae deletion strains, locus YPR167C, strain met16, stronger effect = lower value 0.99 | S. cerevisiae deletion strains, strain wtn01, stronger effect = lower value 0.991 | S. cerevisiae strains, strain wild type, stronger effect = lower value 1.01
